Screens from PubChem.
L3MBTL1 block: qHTS Assay for the Inhibitors of L3MBTL1; AlphaScreen L3MBTL1–H3K9me1 peptide binding; Potency, µM (highest dose often 57.1 µM), for inactives: at the top dose activity, negative = inhibition, usual class: inhibitors; 230,000 tested, 0.66% active; AID 485360, 2010; note: % is set by controls: 0 for no effect and ±100 for the full control effect; nearly all actives have a fitted effect of over 60% in size
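AlphaScreen proximity signal between nickel-chelate acceptor and streptavidin donor beads (final 10 ug/mL) reports binding of 50 nM L3MBTL1 to 75 nM biotin-H3 K9me1 peptide; complex incubated with compounds 30 min at room temperature; cefsulodin titration as control.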
HP1b binding inh: HTS for Inhibitors of HP1-beta Chromodomain Interactions with Methylated Histone Tails; Chromobox protein homolog 1 (Homo sapiens), P83916; AlphaScreen HP1-beta / biotin-H3K9me3 peptide binding; Potency, µM (series often up to 114 µM), for the others: top-dose activity change, negative = inhibition, usual class: inhibitors; 390,000 tested, 0.56% active; note: nearly all actives have a fitted effect of over 70% in size
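Compound inhibition of the preformed complex between 50 nM HP1-beta and 50 nM biotinylated H3K9me3 peptide was read by AlphaScreen. Buffer was PBS pH 7.4 with 0.01% Tween-20. Incubations ran 30 min at room temperature, with 10 ug/mL donor/acceptor beads.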
VDR inh: Inhibitors of the vitamin D receptor (VDR): qHTS; VDR-SRC2-3 peptide fluorescence polarization, 2 h; Potency, µM, for the others: max response, negative = inhibition, hits mostly inhibitors; 400,000 tested, 0.93% active; AID 504847, 2011; note: % is set by controls: 0 for no effect and ±100 for the full control effect
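Signal is fluorescence polarization, reporting how far test compounds block the interaction of VDR with the SRC2-3 coregulator peptide after a 2 h room-temperature incubation.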
PLK1 PBD block: qHTS for Inhibitors of PLK1-PDB (polo-like kinase 1 - polo-box domain): Primary Screen | Serine/threonine-protein kinase PLK1 (Homo sapiens), P53350 | Plk1 PBD binding of FITC phosphopeptide, fluorescence polarization | Potency, µM, inactives show max response, negative = inhibition, hits mostly inhibitors | 360,000 tested, 2.8% active; note: series mostly up to about 57 µM; % is set by controls: 0 for no effect and ±100 for the full control effect; nearly all actives have a fitted effect of over 65% in size
BAZ2B inh: qHTS Assay for Inhibitors of BAZ2B. Bromodomain adjacent to zinc finger domain protein 2B (Homo sapiens), Q9UIF8. AlphaScreen BAZ2B-H3K14Ac peptide displacement. Potency, µM (series often up to 114 µM), for the others: at the highest dose activity change, negative = inhibition, usual class: inhibitors. 360,000 tested, 4.4% active; note: % is set by controls: 0 for no effect and ±100 for the full control effect; nearly all actives have a fitted effect of over 60% in size
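Compounds, titrated to a top concentration of 110 uM, were incubated 30 min at room temperature with preformed BAZ2B/acetyl-K14 H3 peptide complex (50 nM each). Proximity signal was measured by AlphaScreen after 20 min with beads.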
JMJD2A Tudor: qHTS Assay for Inhibitors of JMJD2A-Tudor Domain | Potency, µM (top dose mostly 114 µM), without a hit: top-dose activity change, negative = inhibition, usual class: inhibitors | AlphaScreen JMJD2A-Tudor / H3K4me3 peptide binding | AID 504339, 2011 | 390,000 tested, 4.4% active; note: % is set by controls: 0 for no effect and ±100 for the full control effect; nearly all actives have a fitted effect of over 50% in size
The depositor's hits bear a star; ? = inconclusive; . = not tested or not shown; [ ] = remark or other dose. Rows were chosen to be rich in hits. Some 6.9% of all compounds tested hit in one or more screens of this group. Calls come from the whole dose curve; as a rule, active = well fitted curve in the direction sought with a large enough effect; inconclusive = small, poorly fitted or top-dose-only effect, or another doubt; inactive = no such curve, though single readings can be large; an effect the other way counts as inactive or inconclusive. Potency is the fitted concentration of half-maximal effect.

SMILES	L3MBTL1 block	HP1b binding inh	VDR inh	PLK1 PBD block	BAZ2B inh	JMJD2A Tudor
O=S1(=O)CCN(Cc2cccc(Cl)c2)CC1	-5%	14%	6%	-2%	-1%	-24%
CC(C)(C)S(=O)N1Cc2cc(C(=O)Nc3ccc(-c4ccccc4)cc3)nc(-c3cccc(-c4cc5ccccc5o4)c3)c2[C@@H]1CCO (stereo partly drawn)	.	.	.	-19%	.	.
C=C1CCN(CC(=O)OC)S(=O)(=O)c2ccccc21	.	8%	-17%	-3%	11%	-17%
O=C(Nc1ccc(C(=O)OCc2cc(=O)n3c4c(sc3n2)CCCC4)cc1)c1cccc(F)c1	.	-2%	-3%	.	-4%	-17%
O=C(c1cc(-c2ccc(O)cc2)on1)N1CCN(c2ccc(F)cc2)CC1	-14%	9%	-19%	2%	?	?
O=C(CCNS(=O)(=O)c1ccc(OC(F)(F)F)cc1)N1CCN(S(=O)(=O)c2cccc(F)c2)CC1	-2%	25%	9%	-4%	10%	2%
CCC(=Nc1ccc(N)cc1)C1=C(O)C(C(=O)OC)C(C)(C)CC1=O (stereo not drawn)	28µM*	-13%	-18%	-6%	?	-35%
O=c1cc(-c2ccc(O)c(O)c2)oc2cc(O)c(C3OC(CO)C(O)C(O)C3O)c(O)c12 (stereo not drawn)	16µM*	4%	-20%	-7%	?	25µM*
CCOC(=O)c1sc(=S)n(-c2ccc3c(c2)OCO3)c1N	-12%	?	?	13µM*	?	?
COc1cccc(/C=N/n2c(COc3ccccc3)n[nH]c2=S)c1OC	.	-13%	-1%	?	-32%	28µM*
c1ccc2c(OCCCCN3CCOCC3)cccc2c1	-5%	?	-12%	?	50µM*	3.5µM*
COC(=O)c1cc2sc(C)cc2n1Cc1cccc(OC)c1	.	88%	-16%	.	50%	56%
CCN(C(=O)COC(=O)/C=C/c1ccc(OC)c(OC)c1)c1c(N)n(Cc2ccccc2)c(=O)[nH]c1=O	.	36%	15%	1%	.	-5%
O=c1c(C(c2c(O)nc3n(c2=O)CCS3)c2cccc3ccccc23)c(O)nc2n1CCS2	-5%	16%	?	30µM*	-28%	?
Cc1ccc(N2C(=O)C(CN3CCCCC3)C2c2ccccc2)cc1 (stereo not drawn)	0%	89µM*	-4%	-7%	-7%	-21%
Cc1ccc(C(=O)/C=C/C(=O)c2ccc(C)cc2)cc1	13%	?	?	1.7µM*	6%	-23%
CC(=O)c1ccc(-c2cccc(-c3nc4ccccn4c3NC3CCCCC3)c2)cc1	-16%	-14%	2%	-4%	40µM*	?
O=C(OCC(=O)N1N=C(c2ccc(Cl)cc2)CC1c1ccco1)c1cccnc1 (stereo not drawn)	-91%	?	40µM*	-30%	.	35µM*
O=C(N/N=C/c1cnc(N2CCCCC2)s1)c1ccc(Cl)cc1	?	-6%	-6%	30µM*	-9%	?
CCc1ccc2occ(CC(=O)Nc3ccc(OC)c(Cl)c3)c2c1	.	45%	9%	.	-10%	3%
CC(C)C(NS(=O)(=O)c1ccc2c(c1)oc(=O)n2C)C(=O)NCCc1ccc(Cl)cc1 (stereo not drawn)	.	39%	0%	.	6%[57.1 µM]	9%
CC(=O)Nc1ccc(Nc2ncnc3c2c(-c2ccccc2)cn3-c2ccc(C)c(Cl)c2)cc1	.	-2%	14%	.	-12%	-29%
CCCC(=O)Nc1ccc(NC(=O)CCc2ccccc2)cn1	0%	-12%	-17%	3µM*	5%	?
COC(=O)C1C=CC(OC2OC(COC(C)=O)C(OC(C)=O)C(OC(C)=O)C2OC(C)=O)n2c(=O)n(-c3ccccc3)c(=O)n21 (stereo not drawn)	.	39%	?	-25%	.	-6%
CCOc1ccc(NC(=O)c2oc3ccccc3c2NC(=O)Cc2cccs2)cc1	.	39%	-18%	.	-8%	-10%
